In all, about 360,000 compounds went through this assay and about 11,000 (3.1%) were called active. Roughly 2% stayed inconclusive and do not appear here. Many of the other results were omitted from the sample, so actives are more common in it than they were. Unmarked numbers belong to inactive results. No stated cut-off is given here; in the data, active means fluorescence intensity above about 16000; inconclusive means no clear call, values can overlap the other calls; inactive means below that.
Experiment: compound fluorescence in toxin protease inhibitor counterscreen, primary screen, artefact control for toxin protease inhibitor project, biochemical, multiplex microsphere, HTS (AID 624483)
Conditions: compound autofluorescence counterscreen, microsphere flow cytometry; stronger effect = higher value
With `COc1ccccc1N1CCN(C(=O)c2cc(-c3ccc(Cl)c(Cl)c3)on2)CC1` the fluorescence intensity was 16600 (active). For `COc1ccccc1CNc1nc(Nc2ccccc2Cl)c2sccc2n1`, the fluorescence intensity was 3450. `CC(=O)Nc1ccc(S(=O)(=O)N2CCN(S(=O)(=O)c3cccs3)CC2)cc1` gave a fluorescence intensity of 6050. With `O=C(CSc1nc2ccccc2c(=O)n1Cc1ccc(F)cc1)NCC1CCCO1` (stereo not drawn) the fluorescence intensity was 6760. With `CC1CCc2c(sc3nc4n(c(=O)c23)CCS4)C1` (stereo not drawn) the fluorescence intensity was 8310. Molecule `COc1ccc(NC(=O)C2CCN(S(=O)(=O)c3ccc4[nH]c(=O)oc4c3)CC2)c(OC)c1` has a fluorescence intensity of 4520. Work on `COc1ccc(CCn2c(NCCCN3CCOCC3)nc3c2c(=O)[nH]c(=O)n3C)cc1` yielded a fluorescence intensity of 4180. For `Clc1ccc(Cl)c(Oc2ccc(Oc3nc(Cl)ccc3Cl)cc2)n1`, the fluorescence intensity was 16400 (active). With `O=C(NCCc1ccccn1)c1ccc(COc2ccccc2)o1` the fluorescence intensity was 19400 (active). For `O=C(C=CC(=O)Nc1ccc(F)cc1F)Nc1ccc(F)cc1F`, the fluorescence intensity was 6040. With `Cc1ccccc1N1C(=O)C2ON(c3ccccc3)C(c3ccncc3)C2C1=O` (stereo not drawn) the fluorescence intensity was 23600 (active). For `Cc1ccc(C(=O)Nc2ccccc2C(=O)NC2CCCCC2)cc1S(=O)(=O)N1CCOCC1`, the fluorescence intensity was 16600 (active). Work on `COc1ccc(CNC(=O)CN2C(=O)NC3(CCCc4sccc43)C2=O)cc1` (stereo not drawn) yielded a fluorescence intensity of 5880. For `C/C(=N\O)C1(C)N(O)C(C)(C)C(c2ccc(Br)cc2)=[N+]1[O-]` (stereo not drawn), the fluorescence intensity was 25600 (active). `Cc1ccc(CNC(=O)c2ccccc2CCc2ccccc2)cc1` showed a fluorescence intensity of 13000. `COc1ccc(OC)c(CN2C(=O)CCC2(C)c2nnnn2Cc2ccccc2)c1` (stereo not drawn) showed a fluorescence intensity of 5850. With `CCOC(=O)c1c(CN(C)C)n(-c2ccccc2)c2cc(Br)c(O)cc12` the fluorescence intensity was 5060. In the case of `Cc1cc(Nc2ccc(C(=O)N3CCCCC3)cc2)c2cccc(C)c2n1`, the fluorescence intensity is reported as 3660. In the case of `CCCCCn1nnnc1C1c2ccccc2C(=O)N1Cc1ccco1` (stereo not drawn), the fluorescence intensity is reported as 6010. In the case of `C=CCNC(=O)c1ccccc1SCc1c(C)noc1C`, the fluorescence intensity is reported as 5700. Molecule `CCOC(=O)C1CCCN(C(=O)c2cc(-c3cccs3)oc2C)CC1` (stereo not drawn) has a fluorescence intensity of 2870. With `Cn1cnnc1Sc1ccc(S(C)(=O)=O)cc1[N+](=O)[O-]` the fluorescence intensity was 3290. `COc1ccccc1-n1ccnc1SCC(=O)NC(C)(C)C` gave a fluorescence intensity of 3990. `CCN(c1ccccc1)S(=O)(=O)c1cc(C(=O)NCc2ccccn2)ccc1C` gave a fluorescence intensity of 6330. With `CCOC(=O)Nc1ccc2c(c1)N(C(=O)CCCl)c1ccccc1[S@]2=O` the fluorescence intensity was 4240. With `CCOc1ccc(NC(=O)Nc2ccc(N(C)C(C)=O)cc2)cc1` the fluorescence intensity was 4350. `COc1ccc(C(=O)OCC(=O)NC(=O)CCSc2ccccc2)cc1` showed a fluorescence intensity of 2520. In the case of `CS(=O)(=O)N(CC(=O)N1CCN(c2cccc(Cl)c2)CC1)c1ccccc1`, the fluorescence intensity is reported as 9910. For `C=CC[C@@H](Cc1ccc(F)cc1)C(=O)OC[C@H]1CCCN1C(=O)[C@H](CC=C)CC(=O)N(CCO)Cc1ccccc1`, the fluorescence intensity was 3800. For `CCOC(=O)C1(S(=O)(=O)c2ccc(Cl)cc2)CCN(Cc2ccccc2)CC1`, the fluorescence intensity was 22200 (active). With `CCOC(=O)C1(C)NC(c2ccco2)C2C(=O)N(c3ccccc3)C(=O)C21` (stereo not drawn) the fluorescence intensity was 4000. In the case of `Cc1ccccc1CN1C(=O)c2ccccc2Sc2ccc(C(=O)NCCCN3CCOCC3)cc21`, the fluorescence intensity is reported as 4180. With `Cc1nc(-c2ccccc2)cn2c1nc1ccccc12` the fluorescence intensity was 2360. For `COC(=O)c1ccc2nc(-c3cccc(Br)c3)c(Cc3ccc(OC)cc3C)n2c1`, the fluorescence intensity was 5220. `Cc1cc(C)cc(OCC(=O)Nc2ccc(S(=O)(=O)Nc3ccccn3)cc2)c1` gave a fluorescence intensity of 2260. Molecule `CC(C)Oc1ccc(/C=N/NC(=O)c2nnn(-c3nonc3N)c2CN(C)C2CCCCC2)cc1` has a fluorescence intensity of 6000. Molecule `COc1cc(/C=N/N2CCN(c3ccccc3)CC2)ccc1OC(C)=O` has a fluorescence intensity of 4030. Molecule `C=C(C)CNC(=S)/N=c1\scc(C)n1CC` has a fluorescence intensity of 8000. In the case of `Cc1cc(C(=O)COc2ccc(Br)cc2F)c(C)n1C1CC1`, the fluorescence intensity is reported as 4210. `CCNC(=O)C1(C)CCCN1C(=O)c1ccc(N(C)C)cc1` (stereo not drawn) gave a fluorescence intensity of 4040. With `CCOc1ccc(NC(=O)N(CC(C)C)CC(C)C)cc1` the fluorescence intensity was 20300 (active). For `COc1ccc(Cl)cc1NC(=O)c1oc(C)nc1C`, the fluorescence intensity was 11300. `COc1ccc(-c2nc3ccc(Br)cn3c2Cc2ccc(C)cc2)cc1OC` showed a fluorescence intensity of 4350. For `O=C1NC[C@H](CCCCN2C[C@H](Cc3ccccc3)N(Cc3ccccc3)C(=O)C2=O)N(CCc2ccc(O)cc2)C1=O`, the fluorescence intensity was 4050. For `CC(=O)c1c(C)n([O-])c2ccccc2[n+]1=O`, the fluorescence intensity was 23100 (active). In the case of `COC(=O)c1ccc(NC(=O)c2ccccc2NS(=O)(=O)c2ccccc2)cc1`, the fluorescence intensity is reported as 20200 (active). With `S=c1[nH]nc2c3c4c(sc3ncn12)CCCC4` the fluorescence intensity was 2950. For `COc1ccccc1-n1cnc2cc(NS(=O)(=O)c3ccccc3)ccc21`, the fluorescence intensity was 3550.

— PubChem BioAssay AID624483 (NMMLSC, 2012)
